The source of these data is PubChem BioAssay.

The source made the active and inactive calls. No rule for the calls is given here.

Chain of Pantothenate synthetase (Mycobacterium tuberculosis (strain ATCC 25618 / H37Rv)) (P9WIL5 whole entry, looked up): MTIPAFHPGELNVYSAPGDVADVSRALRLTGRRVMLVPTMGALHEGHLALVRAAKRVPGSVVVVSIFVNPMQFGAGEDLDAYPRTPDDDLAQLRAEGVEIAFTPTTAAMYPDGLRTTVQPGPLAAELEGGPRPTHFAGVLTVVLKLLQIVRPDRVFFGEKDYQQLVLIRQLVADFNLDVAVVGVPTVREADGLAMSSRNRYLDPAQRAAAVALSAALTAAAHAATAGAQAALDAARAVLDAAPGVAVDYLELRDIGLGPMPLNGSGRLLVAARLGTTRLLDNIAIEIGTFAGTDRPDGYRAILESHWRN

This assay has as its target Pantothenate synthetase (Mycobacterium tuberculosis (strain ATCC 25618 / H37Rv)) (UniProt P9WIL5). Briefly: Recombinant Mtb pantothenate synthetase (PanC) inhibitors, coupled enzyme, confirmatory (AID 375).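 Also: 0% = full reaction with vehicle and 100% = no enzyme background.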 Particulars: coupled enzyme assay; at 10 µM, active compounds read high.
With `CCOc1cc(NC(=O)c2ccccn2)c(OCC)cc1NC(=O)CC(C)C`, the inhibition (in general, how much of the control response was suppressed) is 11% (inactive). As for `CN(C)CCNC(=O)c1ccc(COCC(F)(F)F)cc1`, the figure is 0% (inactive); as for `CC1CCN(C(=O)C2CCN(S(=O)(=O)c3cnc[nH]3)CC2)CC1`, 5% (inactive); as for `C=Cn1c(N2CCOCC2)nc2c1c(=O)[nH]c(=O)n2C`, 16% (inactive).

Consider `N#CC1=C(N)n2c(s/c(=C\c3ccco3)c2=O)=C(C#N)C1c1ccco1` (stereo not given), for which the inhibition is 0% (inactive). Regarding `CS(=O)(=O)NCCSCc1c(F)cccc1Cl`, the inhibition was 3% (inactive). As for `O=C(c1cc2ccccc2oc1=O)N1CCN(c2ccc(N3CCOCC3)nn2)CC1`, the figure is 0% (inactive); as for `CN(C)c1ccc2c(c1)OC(N)=C(C#N)C2c1cccc(F)c1` (stereo not given), 0% (inactive). As for `C1CCC2=NCCCN2CC1`, the figure is 7% (inactive); as for `Cc1onc(-c2ccccc2)c1C(=O)NCCN1CCOCC1`, 3% (inactive).

For `CC(C)(C)NC(=O)CN(C(=O)CS(=O)CC(=O)Nc1ccc(F)cc1)c1ccc(Cl)cc1` (stereo not given), the inhibition was 0% (inactive). As for `COc1ccc(C(c2nnnn2C2CCCC2)N2CCN(C3CCCC3)CC2)cc1OC` (stereo not given), the figure is 4% (inactive); as for `CCOc1ccc(NC2c3ccccc3C(=O)N2Cc2ccco2)cc1` (stereo not given), 1% (inactive). The same measure for `CCOC(=O)N1CCC(N2C(=O)c3ccccc3C2Nc2cc(Cl)c(OC)cc2OC)CC1` (stereo not given): 0% (inactive). Regarding `Cc1nccn1CCCN1C(=O)OC2(CCCCC2)C1(C)O` (stereo not given), the inhibition is 0% (inactive). As for `CCCn1nnnc1SCC(=O)c1ccc2c(c1)OCCO2`, the figure is 11% (inactive); as for `O=C1NC2=C(C(=O)CCC2)C(c2ccc3ncccc3c2)N1` (stereo not given), 0% (inactive); as for `COc1cc(C(=O)N2CCCC(c3nc(-c4cccs4)no3)C2)cc(OC)c1OC` (stereo not given), 0% (inactive). As for `CCn1nc(C(=O)OCC(=O)N2CCc3ccccc32)c2ccccc2c1=O`, the figure is 7% (inactive); as for `COc1ccc(-c2cc(C(=O)NCCc3ccccc3)no2)cc1OC`, 4% (inactive).

With `Cc1c(C=NCCOCc2ccccc2)cnn1C`, the inhibition was 0% (inactive). The same measure for `CC(=O)OCC(=O)[C@@]1(O)CC[C@H]2[C@@H]3CCC4=CC(=O)CC[C@]4(C)[C@H]3[C@@H](O)C[C@@]21C`: 5% (inactive); for `CC(=O)c1nnn(-c2nc(N3CCCC3)nc(N(c3ccccc3)c3ccccc3)n2)c1C`: 0% (inactive). `CN(CC(O)COCc1cccs1)C1CCCCC1` (stereo not given): the inhibition was 1% (inactive). Take `CC1=C(C(=O)OC(C)C)C(c2cccc(F)c2)n2ncnc2N1` (stereo not given): the inhibition is 2% (inactive).

For `O=C(Cn1cccc1)N1CCN(C(c2ccccc2)c2ccccc2)CC1`, the inhibition was 13% (inactive). With `CC(=O)[C@H]1CC[C@H]2[C@@H]3CCC4=CC(=O)CC[C@]4(C)[C@H]3CC[C@]12C`, the inhibition is 5% (inactive). Take `N/C(Cn1nnc(-c2ccccc2)n1)=N\O`: the inhibition is 3% (inactive).

Regarding `COC(=O)c1ccc(COc2ccc(C3C4=C(CCCC4=O)Nc4onc(C)c43)cc2)cc1` (stereo not given), the inhibition is 0% (inactive). On to `CC1CCN(C(=O)CSc2nc3ccccc3[nH]2)CC1`, for which the inhibition is 0% (inactive). The same measure for `Cc1ccc(C)c(NC(=O)CC(NCCCN2CCOCC2)C(=O)O)c1` (stereo not given): 7% (inactive); for `Cc1ccc(S(=O)(=O)N2CCN(S(C)(=O)=O)C2c2ccccc2)cc1` (stereo not given): 0% (inactive). As for `COc1ccc(CN(CCN(C)C)c2ccccn2)cc1`, the figure is 4% (inactive); as for `CCc1cccc(NC(=O)C2CCCN(S(=O)(=O)c3c(C)[nH]c(=O)[nH]c3=O)C2)c1` (stereo not given), 4% (inactive).

As for `Cc1cccc(NC(=O)CC2NC3CCCCC3NC2=O)c1` (stereo not given), the inhibition was 0% (inactive). The same measure for `C=CCOC(=O)C(C#N)c1nc2ccccc2nc1N1CCN(Cc2ccccc2)CC1` (stereo not given): 2% (inactive); for `O=C(NCc1cccnc1)c1ccccc1Br`: 7% (inactive). The same measure for `COc1ccccc1N1C(=O)CCC1(C#N)c1ccccc1` (stereo not given): 0% (inactive). As for `CC(C)C(C(=O)Nc1ccc2c(c1)OCO2)N1C(=O)c2ccccc2C1=O` (stereo not given), the inhibition is 0% (inactive). The same measure for `CCn1c(=O)cc(SCC(=O)NCC2CCCO2)c2ccccc21` (stereo not given): 6% (inactive).
